The text below walks through data of PubChem BioAssay AID588345 (Broad Institute, 2011).

The campaign covered roughly 1,300 compounds. About 850 (65%) were called active. Not shown: some 1% with an inconclusive outcome. No rule for the calls is given here. The set was probably picked from earlier hits. These entries were drawn from the full list. Measured potencies and affinities stand elsewhere.

The assay deals with Dual specificity tyrosine-phosphorylation-regulated kinase 1A (Rattus norvegicus) (UniProt Q63470). Kind of assay: rat Dyrk1A kinase inhibitors, dose response, biochemical, cherry-pick, plate reader, 2124-01 (AID 588345). Conditions: Dyrk1A kinase biochemical assay; series mostly up to 12 µM.
As for `Cc1ccc(C(=O)c2coc3ccc(OCC(=O)O)cc23)cc1`, the result was inactive.
The same measure for `Cc1c(O)ccc2c(CN(C)Cc3ccccc3)cc(=O)oc12`: “inactive”; for `Cc1cccc(C)c1OCCOC(=O)c1n[nH]c2ccccc12`: “inactive”.
The same measure for `CCOCCOc1nc2c(c(=O)n(C)c(=O)n2C)n1Cc1ccc(C)cc1`: “inactive”; for `Cc1ccc(-c2csc3ncnc(SCC(=O)O)c23)cc1`: “inactive”; for `O=C(O)CSc1ncnc2scc(-c3ccccc3)c12`: “inactive”.
The result for `O=C1C(Cl)=C(N2CCC(C(=O)O)CC2)C(=O)c2ccccc21` reads “inactive”.
On to `COc1ccc(-c2nc(N)ncc2-c2ccccc2OC)c(O)c1`, for which the result was inactive.
Regarding `CCc1cc(-c2[nH]ncc2-c2ccc3c(c2)OCO3)c(O)cc1O`, the call was inactive.
The same measure for `CCCCCCCCN1[C@@H](CC(=O)OC)c2cc(C(F)(F)F)ccc2S1(=O)=O`: “inactive”; for `C/C(=N/NC(=O)c1ccc(Br)s1)c1cccnc1`: “inactive”; for `CCc1ccc(C(=O)Nc2cccc(-c3nn[nH]n3)c2)s1`: “inactive”.
The same measure for `Cc1cccc(NC(=S)NNC(=O)c2csc3c2CCC(C)C3)c1` (configuration not stated): “inactive”; for `O=C(Nc1cccc(-c2nn[nH]n2)c1)c1csc2c1CCCC2`: “inactive”.
The result for `C/C(=C/c1oc2ccc(O)cc2c1[N+](=O)[O-])N(C)C` reads “inactive”; that for `CCC(C)[C@H]1CNCCN1CCc1cccc2ccccc12` (some centres not stated), “inactive”.
In the case of `Cc1cccc(NC(=O)C2NC(=O)CC2c2ccccc2)c1C` (configuration not stated), the call was inactive.
The result for `COc1ccc(-n2nc(C)cc2Nc2ccccc2C(=O)O)cc1` reads “inactive”.
Turning to `CCOC(=O)c1nnc(-c2ccc(C)cc2)nc1Sc1ccc(Cl)cc1`, the molecule was classed as inactive.
`O=C(O)c1[nH]c2ccc([N+](=O)[O-])cc2c1-c1ccccc1`: the molecule was classed as inactive.
On to `COCCNc1cc(C)nc2c(-c3ccccc3OC)c(C)nn12`, for which the molecule was classed as inactive.
The result for `CC(=O)Nc1cccc(C(=O)OCC(=O)c2ccc3c(c2)OCO3)c1` reads “inactive”.
The same measure for `Cc1c(Br)c(=O)oc2c(Br)c(O)ccc12`: “inactive”; for `Oc1ccc(-c2csc(Nc3cccnc3)n2)cc1`: “inactive”; for `Clc1cccc(Cc2nn[nH]n2)c1`: “inactive”.
The same measure for `CCOCCCNC(=O)/C(C#N)=C/c1cc(Br)c(O)c(Br)c1`: “inactive”; for `N#Cc1c(N)nc2c3c(sc(=N)c2c1N)NC(=O)CC3c1c(F)cccc1Cl` (configuration not stated): “inactive”.
As for `COc1ccc2c(C#CCCO)c(-c3ccc(S(C)(=O)=O)cc3)sc2c1`, the molecule was called inactive.
The same measure for `O=C(CSc1nc(-c2ccco2)cc(C(F)(F)F)n1)NCCCn1ccnc1`: “inactive”; for `Nc1ccc(-c2ccc(C(=O)O)s2)cn1`: “inactive”; for `CSc1nc(SCC(N)=O)c2c3c(sc2n1)CN(C)CC3`: “inactive”.
The result for `COc1ccc(C(=O)N(Cc2nc(-c3ccc(C)cc3)no2)C(C)C)cc1OC` reads “inactive”; that for `CCc1n[nH]c(=S)n1/N=C/c1c[nH]c2ccc(Br)cc12`, “inactive”.
The same measure for `COc1cccc(-c2nnc3sc(C4CCCCC4)nn23)c1`: “inactive”; for `O=c1nc2n(c3sc4c(c13)CCCC4)C(CBr)CS2` (configuration not stated): “inactive”; for `Oc1cc(-c2ccncc2)cc2cccnc12`: “inactive”.
With `Cc1ccccc1C(=O)NNC(=O)CCCCC(=O)NNC(=O)c1ccccc1C`, the outcome was inactive.
As for `Cc1ccc(-c2cc(O)cc3sc(=O)oc23)cc1C`, the molecule was classed as inactive.
The same measure for `O=c1cc(-c2ccccc2)c2c(O)cc(O)cc2o1`: “inactive”.
In the case of `O=C1C=C(c2ccc3c(c2)OCO3)CCC1`, the molecule was called inactive.
The result for `CC(=O)Nc1nc(-c2ccc3c(c2)OCO3)cs1` reads “inactive”.
The same measure for `CCCN1CCN(c2ncnc3scc(C4COc5ccccc5O4)c23)CC1` (configuration not stated): “inactive”.
